From PubChem BioAssay (EPA / NIEHS) come the findings set out here.

Inconclusive results are not listed. Active and inactive are the calls of the source. How the source made its calls: active means hit-call score of the fitted dose curve at least 0.9, where 1 is the maximum; inconclusive means response in the unintended direction; inactive means score below 0.9.

This assay in a line: ATG_M_32_XSP2: Attagene TRANS-FACTORIAL Multi-Species (XSP2) HepG2 Assay for M19 Transcription Factor (Internal Marker) (AID 2283826). How it is done: ATG_XSP2_multi-species_TRANS is a cell-based, multiplexed assay created by modifying the existing Attagene TRANS-FACTORIAL system to include a panel of nuclear receptors from some or all the following species: human (Homo sapiens), mouse (Mus musculus), frog (Xenopus laevis), zebrafish (Danio rerio), chicken (Gallus gallus), and turtle (Chrysemys picta). The ECOTOX-FACTORIAL format uses HepG2, a human liver cell line, with measurements taken at 24 hours after chemical dosing in a 24-well plate. Xsp2 included 3 nM 6-alpha-fluorotestosterone and 1.5 nM norgestrel to stimulate the androgen receptor.ATG_M_32_XSP2 is one of 29 assay components measured or calculated from the ATG_XSP2_multi-species_TRANS assay. It is designed to make measurements of mRNA induction, a form of inducible reporter, as detected with fluorescence intensity signals by Reverse transcription polymerase chain reaction (RT-PCR) and Capillary electrophoresis technology.This assay endpoint, ATG_M_32_XSP2, was analyzed in the positive analysis fitting direction relative to DMSO as the negative control and baseline of activity. Using a type of inducible reporter, measures of mRNA for gain-of-signal activity can be used to understand the background control at the transcription factor-level as they relate to the gene. Furthermore, this assay endpoint can be referred to as a secondary readout, because this assay has produced multiple assay endpoints where this one serves a background control function. To generalize the intended target to other relatable targets, this assay endpoint is annotated to the background measurement intended target family, where the subfamily is internal marker.
Human liver HepG2 cells are transiently transfected with multiple reporter transcription units (MRTUs) in 6-well plates using FuGene 6 reagent (Roche; 3 ml FuGene/1 mg DNA). The MRTU constructs are regulated by a cis-regulating element (promoter). […] A major difference between the CIS and TRANS system is that in CIS activities of endogenous TFs are measured, whereas the TRANS assay evaluates changes in activities of exogenous, chimeric NR-Gal4 proteins. […] At the end of 24 hour incubation, total RNA was isolated using TriZol reagent (Invitrogen). The isolated RNA is then reverse-transcribed using oligo(dT) primer and Mo-MLV reverse transcriptase (Invitrogen) with DNAse I (Ambion) treatment for 30 min. The one-tenth of the produced cDNA was amplified by PCR using Taq DNA polymerase (Invitrogen) and two reporter sequence-specific primers. The PCR products were fluorescently labeled by primer extension with 6-arboxyfluorescein (6-FAM) 5'-labeled reporter sequence-specific primer (2 min at 95 C, 20 s at 68 C and 10 min at 72 C) and these products were digested with 5U of HpaI (New England Biolabs) for 2h at 37 C. The fragments were purified using Qiaquick PCR columns (Qiagen), analyzed on an ABI 3130xL genetic analyzer (Applied Biosystems) with peak positions identified by using a set of X-rhodamine (ROX)-labeled MapMarker1000 molecular weight standards (BioVentures). The raw capillary electrophoresis data was processed using Attagraph software (Attagene).
As to `COP(=O)(OC)O/C(=C\Cl)c1cc(Cl)c(Cl)cc1Cl`, the compound was classed as inactive.
The result for `C[C@]12CC[C@H](O)CC1=CC[C@@H]1[C@@H]2CC[C@]2(C)C(=O)CC[C@@H]12` reads “inactive”; that for `CC12CC1(C)C(=O)N(c1cc(Cl)cc(Cl)c1)C2=O` (configuration not stated), “inactive”.
As to `Oc1c(I)cc(I)cc1I`, the call was inactive.
Regarding `O=C1C2(Cl)C3(Cl)C4(Cl)C(Cl)(Cl)C5(Cl)C3(Cl)C1(Cl)C5(Cl)C24Cl` (configuration not stated), the call was inactive.
The result for `CC(=O)C=C(C)C` reads “inactive”; that for `C[C@]12CCC(=O)C[C@@H]1CC[C@@H]1[C@@H]2CC[C@]2(C)[C@@H](O)CC[C@@H]12`, “inactive”; that for `Oc1ccc(-c2ccccc2)cc1`, “inactive”.
In the case of `CC(C)C1CCC(Cc2ccc(Cl)cc2)C1(O)Cn1cncn1` (configuration not stated), the call was inactive.
The result for `CC1(C)CCC(Cc2ccc(Cl)cc2)C1(O)Cn1cncn1` (configuration not stated) reads “inactive”.
The result for `CC(C)(C)c1cc(O)ccc1O` reads “inactive”; that for `Clc1ccc(C2(Cn3cncn3)CC(Br)CO2)c(Cl)c1` (configuration not stated), “inactive”.
